The record followed here is ChEMBL document CHEMBL3433997, “St. Jude Leishmania screening dataset” (2016).

Holding throughout (format): functional
Experiment [1] deals with Solute carrier family 2, facilitated glucose transporter member 1 (Homo sapiens) (UniProt P11166). Put plainly: ST_JUDE_LEISH: Cytotoxicity at 2uM final concentration against transgenic Leishmania Mexicana promastigotes LmGLUT1 that are glucose transport deficient and complemented with the human glucose transporter GLUT1. Activity is measured by DNA content using SYBR green in vitro.

Experiment [2] addresses Hexose transporter 1 (Plasmodium falciparum) (UniProt O97467). As to the kind of experiment: ST_JUDE_LEISH: Cytotoxicity at 2uM final concentration against transgenic Leishmania Mexicana promastigotes LmPfHT that are glucose transport deficient and complemented with the Plasmodium falciparum hexose transporter. Activity is measured by DNA content using SYBR green in vitro.

Experiment [3] has as its target Glucose transporter (Leishmania mexicana) (UniProt O61059). Put plainly: ST_JUDE_LEISH: Cytotoxicity at 2uM final concentration against transgenic Leishmania Mexicana promastigotes LmGT2 that are glucose transport deficient and complemented with the L. Mexicana glucose transporter 2. Activity is measured by DNA content using SYBR green in vitro.

Sequence of Solute carrier family 2, facilitated glucose transporter member 1 (Homo sapiens) (P11166 whole entry): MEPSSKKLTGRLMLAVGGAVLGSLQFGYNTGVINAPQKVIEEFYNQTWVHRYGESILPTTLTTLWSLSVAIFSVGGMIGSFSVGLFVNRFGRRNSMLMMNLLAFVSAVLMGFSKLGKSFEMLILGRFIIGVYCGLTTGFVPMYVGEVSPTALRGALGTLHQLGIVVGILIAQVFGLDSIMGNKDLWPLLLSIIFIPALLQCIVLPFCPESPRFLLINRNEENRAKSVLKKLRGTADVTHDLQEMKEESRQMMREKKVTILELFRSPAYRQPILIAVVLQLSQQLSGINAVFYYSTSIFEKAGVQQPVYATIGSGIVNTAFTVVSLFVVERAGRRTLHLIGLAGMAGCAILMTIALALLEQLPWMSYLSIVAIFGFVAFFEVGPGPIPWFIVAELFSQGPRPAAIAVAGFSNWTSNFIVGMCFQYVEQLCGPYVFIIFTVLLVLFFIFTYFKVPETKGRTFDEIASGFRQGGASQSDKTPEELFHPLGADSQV

In the case of `Cc1cc(N[C@@H](Cc2ccccc2)C(=O)NC2CCCC2)nc(NCc2ccccc2C)n1`, the inhibition in experiment [1] turned out to be 6.22%; in experiment [2], 6.32%; in experiment [3], 4.04%.

As for `CS(=O)(=O)Nc1cccc(-c2cnc3[nH]cc(-c4cccc(CN)c4)c3c2)c1`, the inhibition worked out at 4.77% in experiment [1], 3.29% in experiment [2] and 3.74% in experiment [3].

Turning to `COc1ccc(C2C(C(=O)OC3CCCC3)=C(C)NC3=C2C(=O)CCC3)cc1Br` (stereo unspecified), the inhibition was 1.02% in experiment [1], -0.27% in experiment [2] and 0.31% in experiment [3].

For `NC(CC1CC(=O)N1CC(=O)O)C(=O)O` (stereo unspecified), the inhibition in experiment [1] is 8.57%; in experiment [2], 7.82%; in experiment [3], 8.53%.

For `O=C(Nc1ccccc1)N(Cc1cccc(-c2ccc(CNCc3ccc4c(c3)OCO4)cc2)c1)C1CCN(Cc2ccccc2)CC1`, the inhibition in experiment [1] turned out to be 2.89%; in experiment [2] it was 4.07%; in experiment [3], 2.52%.

Turning to `Cc1cc(-c2ccc(CNCCc3cccs3)cc2)ccc1S(=O)(=O)NCc1ccccc1`, the inhibition in experiment [1] is 13%; in experiment [2], 17.3%; in experiment [3], 8.49%.

For `[O-][S+]1c2ccccc2Sc2ccccc21`, the values for the inhibition in experiment [1], in experiment [2] and in experiment [3] were 2.27%, 3.44% and 1.95%, respectively.

Consider `O=C(NCCN1CCCCC1)c1ccc(Nc2nccc(Nc3ccc(Oc4ccccc4)cc3)n2)cc1`, for which the inhibition in experiment [1] came to 7.53%; in experiment [2], 8.31%; in experiment [3], 16.6%.

`OC(c1ccccc1)C1CN(Cc2ccccc2)CCC1(O)c1ccccc1` (stereo unspecified): the inhibition in experiment [1] came out at 8.06%; in experiment [2] it was 7.93%; in experiment [3] it was 7%.

With `Nc1nc(N)c2cc(NC(=O)c3ccc(Cl)c(Cl)c3)ccc2n1`, the values for the inhibition in experiment [1], in experiment [2] and in experiment [3] were 5.31%, 2.01% and 4.8%, respectively.

With `CCc1ccc(CNCC(CCNc2cc(=O)c3ccccc3[nH]2)NCc2cc(Br)cc(Br)c2)o1` (stereo unspecified), the inhibition in experiment [1] is -1.12%; in experiment [2], 1.71%; in experiment [3], -0.33%.

With `COc1cc2c(c(Cl)c1OC)CCN(Cc1ccccc1)CC2c1ccc(NC(=O)C(F)(F)F)cc1` (stereo unspecified), the inhibition in experiment [1] came out at 3.91%; in experiment [2], 2.68%; in experiment [3] it was 2.44%.

As for `O=[N+]([O-])c1cccc(Nc2cncc(-c3ccc(CO)cc3)c2)c1`, the values for the inhibition in experiment [1], in experiment [2] and in experiment [3] were 2.04%, 0.66% and 0.83%, respectively.

Regarding `Cc1ccccc1Nc1nc(Nc2ccccc2)c2ccccc2n1`, the values for the inhibition in experiment [1], in experiment [2] and in experiment [3] were 38.8%, 44% and 13%, respectively.

`COc1ccccc1CNc1nc(Nc2ccccc2C)nc2ccccc12`: the inhibition in experiment [1] amounted to 38.4%; in experiment [2], 54.5%; in experiment [3] it was 14.4%.

`COc1ccc(S(=O)(=O)NCCC2CCN(CCCCCNC(=O)C=Cc3ccc(Cl)c(Cl)c3)CC2)cc1`: the values for the inhibition in experiment [1], in experiment [2] and in experiment [3] were 2.06%, 2.12% and 1.49%, respectively.

For the compound `O=C(Nc1cccc(-c2cc3ccccc3[nH]2)c1)C1CCN(Cc2ccccc2O)CC1`, the figures for the inhibition in experiment [1], in experiment [2] and in experiment [3] were 10.3%, 9.31% and 8.56%, respectively.

For `O=C(CCc1cccnc1)Nc1cccc(-c2ccc(-c3nc4cc(C(F)(F)F)ccc4[nH]3)s2)c1`, the inhibition in experiment [1] is -0.82%; in experiment [2], 1.89%; in experiment [3], 2.16%.

Regarding `Cc1cc(I)ccc1Nc1nc2nonc2nc1Nc1ccc(I)cc1C`, the inhibition in experiment [1] turned out to be 9.92%; in experiment [2], 9.02%; in experiment [3] it was 9.11%.

On to `COc1cccc(CNc2ncc(-c3ccsc3)c(-c3nccs3)n2)c1`, for which the inhibition in experiment [1] is -0.5%; in experiment [2] it was 0.89%; in experiment [3] it was -0.73%.

In the case of `CN(C)CCOc1ccc2c(c1)CN(C)CC2c1ccccc1` (stereo unspecified), the inhibition in experiment [1] is 1.17%; in experiment [2], 0.33%; in experiment [3], 0.03%.

`CO/C(=C\C=C\c1cc2cc(Cl)c(Cl)cc2[nH]1)C(=O)NC1CCN(CCCc2ccccc2)CC1`: the results for the inhibition in experiment [1], in experiment [2] and in experiment [3] were 0.89%, 1.14% and 2.46%, respectively.

With `COc1ccccc1C(C)NCC(=O)Nc1cc(C(F)(F)F)ccc1Cl` (stereo unspecified), the inhibition in experiment [1] was 1.79%; in experiment [2], 3.31%; in experiment [3] it was 0.58%.

Regarding `COc1ccc(-c2ccc(NC(=O)c3ccc(Cl)cc3)cc2)cc1CN(C)CCO`, the inhibition in experiment [1] is 4.1%; in experiment [2], 3.45%; in experiment [3], -0.68%.

For the compound `Cc1cccc2nc(-c3cccc(-c4ccc(NC(=O)c5cnn6cccnc56)cc4)c3)[nH]c12`, the inhibition turned out to be 11.4% in experiment [1], 9.77% in experiment [2] and 7.27% in experiment [3].

On to `N#CC1(CCCNCCc2ccc(O)cc2)CCCc2c(O)cccc21` (stereo unspecified), for which the inhibition in experiment [1] worked out at 14.1%; in experiment [2], 12%; in experiment [3], 11.7%.

As to `Cc1cc(-c2cccc(CNC3CCCC3)c2)ccc1S(=O)(=O)NCCN1CCCC1`, the values for the inhibition in experiment [1], in experiment [2] and in experiment [3] were 5%, 3.43% and 6.24%, respectively.

Take `CNC(=O)c1cc(S(=O)(=O)Nc2ccc(OC)cc2)cs1`: the inhibition in experiment [1] is 0.48%; in experiment [2], 0.9%; in experiment [3] it was 2.1%.

Take `C=CCN1C(=O)CN(S(=O)(=O)c2ccc(-n3nc(C)cc3C)cc2)C1=S`: the inhibition was found to be 3.32% in experiment [1], 3.89% in experiment [2] and 2.49% in experiment [3].

Take `Nc1c(Cl)cc(C(O)CNCCCCCCOCCC=C2CCOCC2)cc1Cl` (stereo unspecified): the inhibition in experiment [1] was -0.91%; in experiment [2], 0.32%; in experiment [3] it was -1.31%.

In the case of `Cc1noc(C)c1-c1ccc2c(Nc3ccccc3C(C)(C)C)c(C(=O)NCc3ccc(C(F)(F)F)cc3)cnc2c1`, the inhibition in experiment [1] stood at 3.44%; in experiment [2], 5.41%; in experiment [3], 3.69%.

As to `COc1ccc2nccc([C@@H](O)CN3CCC(NCc4cc5ccc(C#N)cc5[nH]4)CC3)c2c1`, the inhibition in experiment [1] amounted to 13.5%; in experiment [2], 12.8%; in experiment [3], 9.02%.

Consider `CN(C)c1ccc(Br)c(Br)c1`, for which the inhibition in experiment [1] is 3.2%; in experiment [2], 4.63%; in experiment [3], -1.28%.

As to `Cc1noc(-c2ccc3c(c2)CCN(CCC2CCC(NC(=O)/C=C/c4cccc(Cl)c4)CC2)CC3)n1` (stereo unspecified), the inhibition in experiment [1] stood at 1.02%; in experiment [2], 0%; in experiment [3], 0.68%.

Regarding `CNC(=O)c1ccc2nc(-c3ccc(-c4ccccc4)cc3)n(CC3CCN(CC4CCCC4)CC3)c2c1`, the inhibition in experiment [1] was 1.8%; in experiment [2] it was 0.69%; in experiment [3], 1.13%.

As for `CCCNC(=O)c1ccnc(-c2ccc(CNC3Cc4ccccc4C3)cc2)c1`, the inhibition in experiment [1] is 1.45%; in experiment [2], 1.35%; in experiment [3], -0.22%.

As to `CC(=O)Nc1ccc(C#Cc2ccc(-c3c(C)[nH]c(C)c(Cl)c3=O)cc2)cc1`, the results for the inhibition in experiment [1], in experiment [2] and in experiment [3] were 1.3%, 0.64% and 1.24%, respectively.
